Sampled rows, rich in hits. Any-hit rate of the full collection: about 4%.
Statin myotox sup – suppression of simvastatin myotoxicity; C2C12 myotubes + simvastatin, ATP luminescence, 48 h; scaled: DMSO 0, geranylgeraniol control 100; rescue of ATP level, % at 7.49 µM; 0.78% of 330,000 active;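 active = mean ATP rescue above about 67%, or every replicate alone reaching that limit, limit read from the data, passing the limit was not always enough; inconclusive = no clear call, values can overlap the other calls; inactive = mean under the limit and some replicate under it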;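 note: myotubes were challenged with 10 µM simvastatin during compound exposure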
EBV LMP1 NFkB – reduces LMP1-driven NF-kappaB luciferase signal. inhibition, % at 12.5 µM. 0.69% of 350,000 active. LMP1-induced NF-kappaB luciferase reporter cells, luminescence; in the data active = inhibition above about 41%; inconclusive = no clear call, values can overlap the other calls;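 note: 0% = neutral control wells and 100% = reference inhibitor control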
TRPM1 prom inh – reduces MITF-dependent TRPM1 promoter luciferase signal | SK-MEL-5 TRPM1 promoter luciferase, 24 h | inhibition, % at 12.5 µM | 0.83% of 330,000 active | AID 488899;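 active = mean inhibition across replicates of 60% or more, whatever share of single replicates reaches that level; inconclusive = some that reach 60%, reason not given; inactive = mean inhibition across replicates below 60%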
MITF act – activators of MITF-driven TRPM1 promoter activity in SK-MEL-5 cells; SK-MEL-5 TRPM1-promoter luciferase, 24 h; % of positive control, neutral wells = 0; activation, % at 12.5 µM; 0.75% of 300,000 active; AID 588334;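 active = mean activation of at least 80% with every replicate also reaching 80%; inconclusive = mean reaches 80% but some replicate falls short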;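 note: 0% = neutral control wells and 100% = parthenolide positive control wells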
Wnt bcat act – activates Wnt/beta-catenin signaling in a reporter cell assay. activator, plate reader. activation, % at 9.35 µM. 1.2% of 300,000 active. AID 743398; in the data active = activation above about 30%, passing the limit was not always enough; inconclusive = no clear call, values can overlap the other calls;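 note: 0% = neutral control wells and 100% = positive control wells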
esBAF inh – blocks esBAF chromatin remodeling in mouse ES cells; Bmi1-luciferase knock-in reporter, 24 h; 100% = twice the neutral-well signal; 2% of 350,000 active; reporter increase, % at 12.5 µM; in the data active = activation above about 40%; inconclusive = no clear call, values can overlap the other calls;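 note: 0% = median of the plate's neutral control wells and 100% = double that signal; a rise in the Bmi1 reporter signal indicates esBAF inhibition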
* marks the source's active call; other numbers are inactive results; ? = inconclusive; . = not tested or not shown.

SMILES | Statin myotox sup | EBV LMP1 NFkB | TRPM1 prom inh | MITF act | Wnt bcat act | esBAF inh
CC1CCN(c2ccc(NC(=O)c3ccc([N+](=O)[O-])o3)cc2)CC1 | 83* | -126 | 81* | -81 | -20 | .
Cc1ccccc1NC(=O)COC(=O)C1(C)CC1(Cl)Cl (configuration not stated) | . | 4 | -8 | 9 | 0 | .
CCCn1c(=O)c(C(=O)Nc2ccccc2N)c(O)c2ccccc21 | -4 | 0 | . | . | 1 | 43*
C[C@@H]1CN([C@@H](C)CO)C(=O)Cc2cc(NC(=O)Nc3cccc4ccccc34)ccc2O[C@H]1CN(C)Cc1ccc2c(c1)OCO2 | 75* | . | . | . | . | -7
C=CCN(c1ccc(C(=O)Nc2ccc3c(c2)OCO3)cc1)S(C)(=O)=O | -10 | -4 | -3 | 2 | 8 | 2
Clc1ccccc1-c1nc(-c2ccccc2)n[nH]1 | 10 | -3 | -48 | 49 | 64* | 37
Cc1cc(OC(C)C(=O)N2CCN(c3ccc(F)cc3)CC2)c2c(C)cc(=O)oc2c1 (configuration not stated) | 1 | -1 | 17 | -15 | -1 | -7
Cc1ccsc1/C=C1\CCc2ccccc2C1=O | 0 | 17 | 4 | . | . | -34
O=C(Nc1ccccc1)O/N=C/c1ccncc1 | 6 | 3 | -13 | 16 | . | 19
CCCC(=O)Nc1ccc2c(c1)C(=O)N(C)[C@@H]1CC[C@H](CC(=O)OC)O[C@H]1CO2 | -9 | . | . | . | . | -2
Cn1ncc(Cl)c1C(=O)NC1CCCC1 | 2 | 53* | -9 | 9 | -1 | -2
Cc1noc(C)c1S(=O)(=O)Nc1ccc2c(c1)CC(=O)N([C@@H](C)CO)C[C@H](C)[C@H](CN(C)C(=O)NC(C)C)O2 | -45 | . | . | . | . | -3
CC1=Nc2ccccc2N=C(N)C1c1ccccc1 (configuration not stated) | -2 | -4 | -18 | 18 | 52* | 35
O=C(CSc1nnc(NC(=O)c2ccccc2F)s1)Nc1ccccc1F | . | -1 | -29 | 32 | 10 | .
CCOc1ccccc1Nc1nc(N)nc(Cl)c1CC | 107* | 8 | -5 | 4 | 0 | .
C=CC[n+]1c(-c2ccc(C)cc2)csc1Nc1ccc(NC(C)=O)cc1 | . | 39 | 81* | -80 | -1 | .
COc1ccc(NC(=S)N(CCc2c(C)[nH]c3ccc(C)cc23)Cc2cccnc2)cc1 | 16 | -12 | . | . | -2 | 3
O=C(O)c1cccc(NC(=O)c2cn(-c3ccccc3)nc2-c2ccc(F)cc2)c1 | 0 | 82* | -4 | 2 | -3 | -3
COc1ccccc1CC(=O)Nc1ccc2c(c1)OC1(CCCC1)O2 | 10 | -18 | -48 | 53 | -4 | 52*
C[C@H](CO)N1C[C@H](C)[C@H](CN(C)S(C)(=O)=O)Oc2ccc(NC(=O)CCCCCC(=O)Nc3ccccc3N)cc2CC1=O | 4 | . | . | . | . | -2
COc1cc(SC)ccc1C(=O)Nc1ccc(C)cc1 | . | -69 | -16 | 14 | 50* | .
O=C(COc1ccc(F)cc1)c1ccc2c(c1)CCCC2 | 1 | -21 | -80 | ? | . | 42*
COc1ccc2sc(N(CCCN(C)C)C(=O)c3ccc(S(=O)(=O)N4CCc5ccccc5C4)cc3)nc2c1 | 1 | -54 | 85* | -85 | 5 | 2
COC(=O)C(NC(=O)c1ccccc1)=C(C)C | 94* | -5 | 4 | 1 | . | 1
Cc1ccc(-c2cn(-c3ccccc3F)c(=S)[nH]2)cc1 | -8 | . | -102 | 53 | 13 | 47*
SMILES | Statin myotox sup | EBV LMP1 NFkB | TRPM1 prom inh | MITF act | Wnt bcat act | esBAF inh
O=C(CCSc1ccccn1)Nc1ccc(Br)cc1 | . | -18 | -61 | 58 | 62* | .
O=C(O)c1cccc(NC(=S)N/N=C/c2cccc(O)c2)c1 | . | 19 | 11 | -12 | -8 | .
Cc1ccccc1S(=O)(=O)N1CC[C@@H]2[C@@H](CO)N(C)c3ccc(-c4cccc(C#N)c4)cc3[C@@H]21 | -5 | . | . | . | . | 1
COc1ccc(CNC(=O)CCOc2ccc(C(C)(C)C)cc2)cc1 | 104* | -3 | 8 | -8 | . | -3
CCc1ccc(Nc2ncc3c(n2)CC(C)(C)CC3=O)cc1 | . | -27 | -106 | 102* | 57* | .
COC(=O)c1ccccc1NC(=O)COc1ccccc1[N+](=O)[O-] | . | -9 | 13 | -12 | 0 | .

Screens (PubChem)
